# HT1080NT lethal: kills 2HG-producing HT-1080-NT fibrosarcoma cells | Potency, µM (highest dose often 46.1 µM), for inactives: at the highest dose activity, negative = less viability, hits mostly cytotoxic | HT-1080-NT fibrosarcoma viability, CellTiter-Glo ATP luminescence, 48 h | hit rate 1.6% among 360,000 | AID 686970;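 also: NT is the 2HG producing partner of a matched IDH1 knockdown line; 0% = DMSO-treated cells and -100% = media-only wells without cells; nearly all actives have a fitted effect of over 55% in size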
#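 Compounds were tested in concentration-response format on HT-1080-NT cells for 48 hours at 37 degrees C. Cell viability came from CellTiter-Glo luminescence; curves were classified by r2, response magnitude and activity.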
# KB-V1 cytotox: KB-V1 MDR subline cytotoxicity | KB-V1 MDR cells viability, CellTiter-Glo, 72 h | Potency, µM (top dose mostly 46.1 µM), actives largely listed as cytotoxic | hit rate 3.4% among 400,000 | AID 1347076; also: % is scaled to controls: 0 for no effect and ±100 for the full control effect; nearly all actives have a fitted effect of over 60% in size
#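 In this primary screen, KB-V1 cells overexpressing P-gp are incubated with library compounds (lowest to highest concentration) for 72 h at 37 degrees C before a luminescent ATP viability read.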
# HT1080 IDH1KD tx: toxicity to HT-1080 IDH1 knockdown cells (counter line). HT-1080 IDH1 knockdown viability, ATP luminescence, 48 h. Potency, µM (top dose mostly 46.1 µM), for inactives: at the top dose activity, negative = toxicity, actives largely listed as cytotoxic. hit rate 2% among 360,000. AID 686971;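 also: 0% = DMSO wells and -100% = cell-free medium wells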
#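 Assay cells: HT-1080 with IDH1 knockdown, 750 per well, RPMI/5% FBS. Exposure: 48 h at 37 °C following 2 h pre-incubation. Read: CellTiter-Glo luminescence; fitted concentration-response, curve class assigned.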
# ATXN2 expr inh: ATXN2 expression inhibition | HEK-293 ATXN2-luciferase reporter, luminescence, 24 h | Potency, µM (top dose mostly 57 µM), without a hit: top-dose activity change, negative = inhibition, most hits filed as inhibitors | hit rate 0.72% among 360,000; also: % is scaled to controls: 0 for no effect and ±100 for the full control effect; nearly all actives have a fitted effect of over 55% in size
#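 ATXN2-luciferase reporter cells (luciferase flanked by upstream and downstream ATXN2 gene portions) were treated 24 h at 37 °C with compounds at up to 57 uM. SteadyGlo luminescence gave expression; GF-AFC fluorescence gave viability.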
# S2 tox: viability counter-screen for ATXN expression inhibitors; hit rate 0.49% among 400,000; Potency, µM (series often up to 56.7 µM), actives largely listed as cytotoxic; S2 cells (HEK-293 line with an ATXN2-luciferase reporter) viability, CellTiter-Fluor protease fluorescence, 24 h; also: nearly all actives have a fitted effect of over 40% in size
# KB-3-1 tox: kills parental KB-3-1 adenocarcinoma cells; hit rate 1.4% among 400,000; Potency, µM (doses to about 46.1 µM), usual class: cytotoxic; KB-3-1 viability, CellTiter-Glo ATP luminescence, 72 h; also: % is scaled to controls: 0 for no effect and ±100 for the full control effect; nearly all actives have a fitted effect of over 60% in size
#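 Cells are dispensed, compounds pinned in, plates held at 37 °C for 72 h, then CellTiter-Glo is added and luminescence read after 10 minutes. Cell line: parental KB-3-1 in phenol-red-free DMEM, 10% FBS.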
# Numbers without * were called inactive; i = inactive; ? = inconclusive; · = no result shown. Sampled rows, rich in hits. Any-hit rate of the full collection: about 6.2%. Calls follow the shape of the dose curve; as a rule, active = well fitted curve in the direction sought with a large enough effect; inconclusive = small, poorly fitted or top-dose-only effect, or another doubt; inactive = no such curve, though single readings can be large; an effect the other way counts as inactive or inconclusive. Potency is read from the fitted curve at half-maximal effect.
SMILES,HT1080NT lethal,KB-V1 cytotox,HT1080 IDH1KD tx,ATXN2 expr inh,S2 tox,KB-3-1 tox
Cc1ccc2nc(N/N=C\c3ccc([N+](=O)[O-])o3)nc(-c3ccccc3)c2c1,?,18.4µM*,10.4%,?,11.2µM*,25.9µM*
COc1ccc2cnnc(SCC(=O)Nc3ccc(C(C)=O)cc3)c2c1OC,1.1%,5.17µM*,-0.4%,-0.6%,?,i
COc1ccc(/C=C2\SC(=S)N(CCCC(=O)N3CCN(C)CC3)C2=O)cc1,25.9µM*,i,16.4µM*,?,?,i
O=C(NCCc1cccc(Cl)c1)c1ccc(Cl)c([N+](=O)[O-])c1,?,i,-11.8%,-5.4%,i,i
Cc1csc2nc(COC(=O)CNC(=O)c3ccc(F)cc3)cc(=O)n12,·,i,·,4.4%,i,i
CN(c1ccccc1C(=O)Nc1cccc(Cl)c1Cl)S(C)(=O)=O,-2.8%,16.4µM*,-3.5%,-0.7%,i,i
COc1ccc(-c2nc3ccccc3n3c(-c4ccc(OC)cc4)c4c(=O)n(C)c(=O)n(C)c4c23)cc1,·,i,·,7.4%,i,i
Cn1c(=O)c2cc(NC(=O)Cc3ccccc3F)ccc2n1C/C=C/c1ccccc1,-4.5%,i,-6.3%,46.4%,i,i
Cc1nc(Cc2nnc(SC(C)C(=O)N3c4ccccc4NC(=O)C3(C)C)o2)cs1 (centres undefined),11.9%,i,6.3%,·,i,i
Cc1ccnc2ccc(F)cc12,·,i,·,·,·,i
O=C(Oc1cccc(OC(=O)c2ccco2)c1)c1ccco1,-5.3%,i,-0.4%,·,i,i
CCn1cc(C(=O)NCc2ccco2)c(=O)c2cc(S(=O)(=O)N3CCc4ccccc4C3)ccc21,?,i,?,-21.7%,i,23.1µM*
Cc1nn(C)c(Cl)c1CN1CCC(CO)(CCOc2ccccc2)CC1,-6.5%,?,-0.6%,-35.8%,i,i
CC(=O)Cn1ncc(Br)c(Br)c1=O,10.3µM*,?,7.31µM*,?,?,?
CCOc1ccc(NC(=O)CC2C(=O)N(c3ccccc3)C(=O)N2C2CCCC2)cc1 (centres undefined),·,i,·,8.2%,i,i
Cc1cc(C)n(C(C)CC(=O)Nc2ccc(C)c(N(C)C)c2)n1 (centres undefined),·,i,·,-1.5%,i,i
O=P(CCCCCCCCCP(=O)(c1ccccc1)c1ccccc1)(c1ccccc1)c1ccccc1,18.4µM*,14.6µM*,23.1µM*,25.1µM*,22.4µM*,?
NC[C@@H]1O[C@@H](O[C@H]2[C@@H](O)[C@H](O[C@@H]3[C@@H](O)[C@@H](N)C[C@H](N)[C@H]3O[C@H]3O[C@H](CN)[C@@H](O)[C@@H](O)[C@H]3N)O[C@H]2CO)[C@H](N)[C@@H](O)[C@@H]1O,·,·,·,2.1%,i,·
Cc1cccc(-c2nc(S(=O)(=O)c3ccc(F)cc3)c(N3CCN(c4ccccc4)CC3)o2)c1,·,i,·,·,·,i
CCOC(=O)C1C(=O)NC(SC)=C(C#N)C1c1ccccc1F (centres undefined),7.6%,14.6µM*,0.6%,0.1%,i,i
CC1=CC(C)(C)Nc2ccc(OC(=O)C(C)N3C(=O)c4ccccc4C3=O)cc21 (centres undefined),20.6µM*,?,18.4µM*,?,·,?
O=C(NCCc1cn2ccccc2n1)c1cc(COc2ccc3ncccc3c2)on1,-4.3%,8.2µM*,-28.4%,?,?,?
COc1ccc2nc(N/C(N)=N/C(=S)Nc3ccccc3)nc(C)c2c1,-7.4%,9.2µM*,0.0%,-19.3%,i,?
Cc1ccc(NC(=O)C2CCCN2C(=O)Oc2ccccc2)cc1C (centres undefined),-1.1%,14.6µM*,-3.5%,-3.7%,i,i
CC(=O)c1cccc(NC(=O)C2CCCN(c3nnc(-n4cccc4)s3)C2)c1 (centres undefined),·,i,·,6.9%,i,i
SMILES,HT1080NT lethal,KB-V1 cytotox,HT1080 IDH1KD tx,ATXN2 expr inh,S2 tox,KB-3-1 tox
O=C(Nc1ccc(-c2nc3cc(NC(=O)c4ccc(Cl)cc4)ccc3o2)cc1)c1ccc(Cl)cc1,·,i,·,6.7%,i,i
Cc1cc(C)cc(NC(=S)/N=C(\N)Nc2nc(C)c3ccccc3n2)c1,1.2%,18.4µM*,-14.5%,-20.5%,i,?
Cc1csc[n+]1CC(=O)c1ccccc1,·,i,·,·,·,i
CC(=O)NCC(=O)N1[C@H]2CC[C@H]1c1cc(Nc3ncc(C(F)(F)F)c(NC4CCC4)n3)ccc12,·,·,·,4.85µM*,·,·
Cc1ccccc1N=C1SC(CC(=O)Nc2ccc3ccccc3c2)C(=O)N1Cc1ccccn1 (centres undefined),?,20.6µM*,-2.8%,?,?,?
CCN(CC)S(=O)(=O)c1ccc(N2CCCCS2(=O)=O)cc1,·,i,·,22.2%,i,i
Cn1nc(NC(=O)C(F)(F)F)c2ncc(-c3ccccc3)nc21,-7.6%,18.4µM*,-3.5%,·,i,i
COc1cccc(/C=N/Nc2cc(N3CCOCC3)ncn2)c1O,?,i,5.8µM*,?,i,10.3µM*
Cc1ccc(NC(=O)CN(C)C(=O)Cn2ncc(Cl)c(Cl)c2=O)cc1,?,?,20.6µM*,?,·,?
c1ccc(C2=NN(c3ccccc3)CC2)cc1,0.0%,i,2.5%,·,·,i
CCOc1ccccc1C(=O)Nc1ccc2nc(N3CCN(c4ncccn4)CC3)cc(C)c2c1,?,8.2µM*,?,14.1µM*,?,14.6µM*
CC1Cc2cc(S(=O)(=O)N3CCN(c4ccccc4F)CC3)ccc2N1C(=O)C1CCC1 (centres undefined),·,i,·,-0.4%,i,i
O=C(c1cccnc1)C1CCCN(Cc2ccc3c(c2)CN(C(=O)c2cccs2)CCO3)C1 (centres undefined),·,·,·,·,i,·
Cc1ccc(C(=O)N2CCN(c3ccc(C(F)(F)F)cn3)CC2)o1,-0.7%,20.6µM*,4.6%,-15.3%,i,?
O=C(c1ccco1)N1CCN(C(=O)c2ccc(COc3ccc4c(c3)CCC4)o2)CC1,-2.0%,16.4µM*,-15.4%,3.4%,i,i

# Assay outcomes as filed in PubChem.
